Screening results (PubChem BioAssay)
D3 ag: activates the human D3 dopamine receptor; hit rate 0.58% among 410,000; P35462; max activation, %; D3R DiscoveRx beta-arrestin cells, luminescence, 90 min; in the data active means max activation above about 30%; further: 0% is about no effect
Target sequence (P35462 whole entry, looked up): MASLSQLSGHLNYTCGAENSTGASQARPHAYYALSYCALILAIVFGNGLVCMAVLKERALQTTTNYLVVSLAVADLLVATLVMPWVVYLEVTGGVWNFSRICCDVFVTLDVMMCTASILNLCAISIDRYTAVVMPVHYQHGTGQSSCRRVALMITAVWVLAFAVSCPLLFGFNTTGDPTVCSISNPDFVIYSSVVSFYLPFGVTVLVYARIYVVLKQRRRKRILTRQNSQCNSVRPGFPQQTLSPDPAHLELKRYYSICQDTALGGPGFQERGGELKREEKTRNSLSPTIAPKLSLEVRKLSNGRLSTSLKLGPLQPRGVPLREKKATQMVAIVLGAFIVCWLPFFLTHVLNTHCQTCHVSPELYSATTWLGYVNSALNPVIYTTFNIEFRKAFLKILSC
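Agonist mode: compounds and dopamine controls were applied to plated cells for 90 min at 37 degrees C after an overnight attachment at 1500 cells/well. Luminescent read-out followed 30 - 60 minutes at room temperature with DiscoveRx detection reagent.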
DT40 TDP1 CPT: growth inhibition of DT40 Tdp1-/-;hTDP1 cells with camptothecin (screen for TDP1 inhibitors). Potency, µM (doses to about 46.2 µM), for the others: at the highest dose activity change, negative = growth inhibition, usual class: inhibitors. hit rate 12% among 420,000. chicken DT40 Tdp1-/-;hTDP1 cells + 20 nM CPT, ATP luminescence, 48 h; further: potency means the concentration at half of the fitted maximal effect; on the % scale 0 is the no-effect control and ±100 the full control effect; nearly all actives have a fitted effect of over 55% in size
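Chicken DT40 Tdp1-/- cells complemented with human TDP1, 400 cells/well, exposed to compounds plus 20 nM camptothecin for at least 48 h at 37 C; viability read as ATP content by CellTiter-Glo luminescence.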
DRD3 antagonist: D3 dopamine receptor (human) antagonism; hit rate 2.5% among 360,000; max response, negative = inhibition, %; D3R cells, DiscoveRx beta-arrestin luminescence, antagonist mode; active compounds read low; AID 652054; in the data active means max response below about -50%; inconclusive means no clear call, values can overlap the other calls; further: on the % scale 0 is the no-effect control and ±100 the full control effect
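Cells expressing the human receptor were seeded at 1500 cells/well, incubated overnight at 37 degrees C in 5% CO2, then exposed to library compounds with dopamine controls for 90 minutes at 37 degrees C before luminescent detection.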
IL1B secr inh: blocks inflammasome-driven IL-1 beta release; THP-1 LPS/ATP IL-1B secretion, AlphaLISA, 16 h; active compounds read low; activity change, % at 57.5 µM; hit rate 4.7% among 360,000; AID 743279; in the data active means activity change below about -50%; inconclusive means mostly about -30% to -49%; further: on the % scale 0 is the no-effect control and ±100 the full control effect
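THP-1 cells pretreated 1 hr with compounds (up to 57.5 uM final), then stimulated with LPS (250 ng/mL final) plus ATP (1.25 mM final); secreted IL-1B measured by AlphaLISA after 16 hr, decreased signal indicating inhibition.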
ClpP mod: qHTS Assay for Activators of ClpP | ATP-dependent Clp protease proteolytic subunit (Bacillus subtilis (strain 168)), P80244 | purified B. subtilis ClpP, FRET peptide cleavage, 20 min | Potency, µM (doses to about 57.5 µM), for the others: at the top dose activity change, negative = active | hit rate 1.9% among 340,000 | AID 651965, 2013; active means well fitted falling curve with a large enough effect; inconclusive means small, poorly fitted or top-dose-only effect; inactive means no such curve, though single readings can be large or run the other way; further: potency means the concentration at half of the fitted maximal effect; the source files actives as falling curves though it sought activators and does not explain the sign; nearly all actives have a fitted effect of over 65% in size
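Buffer: 100 mM Tris/HCl pH8, 100 mM KCl, 0.05% low protease BSA, 2.5% glycerol, 0.01% Tween-20. ClpP 10 microg/mL final; 20 min RT; delta FRET normalized to ADEP and DMSO controls.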
TDP1 cell noCPT: qHTS for Inhibitors of human tyrosyl-DNA phosphodiesterase 1 (TDP1): qHTS in cells in absence of CPT. DT40 Tdp1-/- hTDP1 cells, no CPT, ATP luminescence, 48 h. Potency, µM (top dose mostly 46.2 µM), for the others: at the highest dose activity change, negative = growth inhibition, hits mostly inhibitors. hit rate 15% among 420,000; further: potency means the concentration at half of the fitted maximal effect; on the % scale 0 is the no-effect control and ±100 the full control effect; nearly all actives have a fitted effect of over 55% in size
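Chicken DT40 Tdp1-/- cells stably complemented with human TDP1 were seeded at 400 cells/well with DMSO in place of 20 nM camptothecin. After compound pinning, cells grew at least 48 hr at 37 °C; viability read by CellTiter-Glo luminescence.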
Starred values were filed as active, the others as inactive; ? = inconclusive; . = no result shown; [ ] = another dose, or the depositor's remark. An excerpt weighted towards active compounds, which were near 21% of everything screened. Unless noted, the call rests on the fitted dose curve; in most records, active means well fitted inhibition curve with a large enough effect; inconclusive means small, poorly fitted or top-dose-only effect; inactive means flat fitted curve, though single readings scatter.

SMILES	D3 ag	DT40 TDP1 CPT	DRD3 antagonist	IL1B secr inh	ClpP mod	TDP1 cell noCPT
COc1cccc(CN2CCOc3ccc(C(O)c4cccnc4)cc3C2)c1 (centres undefined)	.	-1%[9.04 µM]	.	.	.	-1%
O=C(c1ccco1)N1CCN(C(=S)Nc2ccc(F)c(Cl)c2)CC1	9	-27%	-4	-10	1%	-18%
Cc1ccc2c(/C=C/c3c[nH]c4ccccc34)ccnc2c1C	.	-125%	.	.	-11%	-103%
CCN(CC)CCNCC1C(=O)O[C@@H]2C[C@@]3(C)CCC[C@H](C)C3=C[C@H]12 (some centres undefined)	-29	?	-10	.	-2%	13µM*
CC(=O)Nc1cccc(NC(=O)C(=O)c2cn(CC(=O)N3CCCCC3)c3ccccc23)c1	0	23µM*	6	-3	.	?
COc1ccc(/C=C/C(=O)NCCCc2ccccc2)cc1	-2	-7%	2	8	28%	5%
O=C(c1ccc2c(c1)OCO2)N(CC1CCCO1)C1(C(=O)NC2CCCCC2)CCCCC1 (centres undefined)	-4	?	-18	-19	-2%	?
CC(=O)c1ccc(NC2=C(N3CCOCC3)C(=O)c3ccccc3C2=O)cc1	-12	23µM*	?	-76*	0%	21µM*
Cc1cc2nc3c(nc2cc1C)CCCC3	-2	0%	-22	-5	-10%	-28%
CCOc1ccc(/C(O)=C/C(=O)C(=O)Nc2ccc(S(=O)(=O)NC(C)=O)cc2)cc1	-10	26µM*	-60*	0	-2%	-19%
COc1cc(/C=N/Nc2nc(Nc3ccc(C)cc3)nc(-n3nc(C)cc3C)n2)cc(OC)c1OC	-8	4.6µM*	27	4	28µM*	2.9µM*
CC(C)(C)c1ccc(C(=O)NNc2cc(Cl)cc(Cl)c2)cc1	-14	?	-29	25	3%	?
CCNc1nc(NC(C)C)nc(Oc2ccc(OCCOc3ccc(C)cc3)nn2)n1	3	21µM*	15	16	1%	?
COc1ccc(CN2C(=NC(=O)C3CCCCC3)SC3CS(=O)(=O)CC32)cc1 (centres undefined)	2	-1%	-7	10	0%	18%
COc1ccc(NC(=O)C2(C)Cc3c(-c4ccc(C(N)=O)cc4)ccnc3O2)cn1 (centres undefined)	-14	?	-4	-21	-7%	?
O=C(c1ccco1)n1nc(-c2ccccc2)nc1NCc1ccc(Cl)cc1	-2	.	.	.	-1%	.
O=C(COC(=O)/C=C/c1ccc(S(=O)(=O)N2CCOCC2)cc1)NC1CCCCCCC1	0	-8%	-15	-9	1%	-6%
Cc1ccc(CSC2=Nc3ccccc3C3=NC(CC(=O)NCc4cccs4)C(=O)N23)c(C)c1 (centres undefined)	1	15µM*	.	.	-1%	21µM*
O=C(Nc1nc2ccccc2[nH]1)c1ccc(S(=O)(=O)N2CCOCC2)cc1	6	?	14	18	-2%	?
CN(C)c1cccc(C(=O)Nc2nc3ccccc3[nH]2)c1	-15	?	?	?	.	12µM*
COc1ccc(NC(=O)c2oc3ccccc3c2NC(=O)C(C)(C)C)cc1	1	?	3	-55*	-3%	?
CCc1ccc(CNC(=O)c2nn(-c3ccc(OC)c(Cl)c3)c(=O)c3c2c2ccccc2n3C)cc1	-2	1%	.	.	0%	-7%
